The source of these data is PubChem BioAssay (Tox21).

Activity calls are given as the source filed them. Entries that show only a call come without a potency. The call rests on the fitted dose curve; in most records, active means well fitted activation curve with a large enough effect in the repeat runs; inconclusive means weak or mixed curves; inactive means flat fitted curve, though single readings scatter.

Chain of KiSS-1 receptor (Homo sapiens) (Q969F8 whole entry, looked up): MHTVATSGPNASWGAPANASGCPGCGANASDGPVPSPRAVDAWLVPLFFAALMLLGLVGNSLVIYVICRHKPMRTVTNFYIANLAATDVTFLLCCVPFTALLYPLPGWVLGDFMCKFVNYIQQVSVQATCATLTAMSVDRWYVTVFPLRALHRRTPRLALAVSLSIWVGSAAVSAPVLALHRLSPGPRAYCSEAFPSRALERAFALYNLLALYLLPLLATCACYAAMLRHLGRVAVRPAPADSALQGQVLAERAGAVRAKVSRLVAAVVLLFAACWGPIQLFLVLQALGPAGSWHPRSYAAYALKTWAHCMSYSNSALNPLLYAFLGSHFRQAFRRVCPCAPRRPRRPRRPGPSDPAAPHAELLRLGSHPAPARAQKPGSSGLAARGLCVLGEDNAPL

This test has as its target KiSS-1 receptor (Homo sapiens) (UniProt Q969F8). The test is described as follows: Human kisspeptin (KISS1R) small molecule agonists, calcium flux assay in KISS1R-HEK293 cells (AID 1920064). The following applies: KISS1R-HEK293, calcium flux fluorescence, agonist; series mostly up to 76.8 µM. From the text: National Center for Advancing Translational Sciences [NCATS]
Division of Preclinical Innovation [DPI]
U.S. Environmental Protection Agency [EPA]
National Institutes of Environmental Health Sciences [NIEHS]
National Toxicology Program [NTP]
U.S. Food and Drug Administration [FDA]
Kisspeptin and its receptor KISS1R play key roles in mammalian reproduction due to their involvement in the onset of puberty and control of the hypothalamic-pituitary-gonadal axis such as regulates GnRH release from the hypothalamus. The kisspeptin/KISS1R system also plays a direct role in peripheral organs (including the ovary, testis, uterus, and placenta) and is implicated in reproductive diseases such as miscarriage and polycystic ovary syndrome (PCOS). Abnormal KISS1R activity is associated with abnormal puberty, infertility, endometriosis, and hormone-dependent tumors. The KISS1 receptor (KISS1R, also called GPR54), a G-protein-coupled receptor (GPCR), acts (through phospholipase C) to increase intracellular inositol trisphosphate and then release intracellular calcium stores. Cell-based KISS1R-HEK293 assay is using HEK293 cells that have been genetically engineered to express the human KISS1R, which activity can be measured by calcium signaling. A compound/drug can activate (agonist) KISS1R that can be monitored by levels of intracellular calcium.
KISS1R-HEK293 cells developed by Codex Corp contain human KISS1R gene, which was stably integrated into HEK 293 cells. The compound activation can be detected by fluorescence intensity via calcium flux assay. This cell line has been used to screen the Tox21 10K compound library to identify agonists of KISS1R.
KISS1R-Hek293 cells were dispensed at 1500 cells/4uL/well in 1536-well black wall/clear bottom plates using a multidrop dispenser. After the assay plates were incubated at a 37 C/5% CO2 incubator for 18 hours, 4 microL of Calcium Dye Solution was added to each well. The plates were incubated at 37 C for 1 hour. And then 23 nL of compounds dissolved in DMSO, positive controls, or DMSO only was transferred to the assay plate by a pin tool station. The fluorescence intensity in the plates was measured using FDSS 7000EX kinetic plate reader with a filter set of Ex/Em=480/540 for 3 min at 1 sec intervals. Each test compound was measured at 15 concentrations and in triplicates.
With `COP(=S)(OC)Oc1cc(Cl)c(Br)cc1Cl`, the Potency result was “inactive”.
Same read-out and setting: with `CCOP(=S)(OCC)OC(Cl)C(Cl)(Cl)Cl` (stereo not given) the entry was “inactive”; with `C#CC(O)(C=CCl)CC` (stereo not given), “inactive”; with `CC(C)(c1cc(Cl)c(O)c(Cl)c1)c1cc(Cl)c(O)c(Cl)c1`, “inactive”.
`COC1CC(=C(c2cccs2)c2cccs2)C[N+](C)(C)C1` (stereo not given): the Potency result is “inactive”.
Still for that read-out and setting: with `C=C(C)[C@H]1CN[C@H](C(=O)O)[C@H]1CC(=O)O` the entry was “inactive”; with `CCC[CH2][Sn]([CH2]CCC)([O]C(C)=O)[O]C(C)=O`, “inactive”; with `CN(N=O)c1ccc([N+](=O)[O-])cc1`, “inactive”.
On the same count and under the same terms, to `Cc1c(Cl)c(=O)oc2cc(OP(=O)(OCCCl)OCCCl)ccc12` belongs “inactive”; to `ClC(Cl)C(Cl)Cl`, “inactive”.
Same read-out and setting: to `CCC(C)c1cc(C(C)(C)C)cc(-n2nc3ccccc3n2)c1O` (stereo not given) belongs “inactive”; to `O=C(CCCN1CCC(n2c(=O)[nH]c3ccccc32)CC1)c1ccc(F)cc1`, “inactive”; to `CC(C)[C@H](C(=O)OC(C#N)c1cccc(Oc2ccccc2)c1)c1ccc(OC(F)F)cc1` (stereo not given in full), “inactive”.
In the case of `CC(Cc1ccc(C(C)(C)C)cc1)CN1C[C@@H](C)O[C@@H](C)C1` (stereo not given in full), the Potency result was “inactive”.
Still for that read-out and setting: with `CC(C)(C)NCC(O)c1ccccc1Cl` (stereo not given) the entry was “inactive”; with `COc1cc(CC(C)N)cc2c1OCO2` (stereo not given), “inactive”.
Same read-out and setting: to `CCCCCCCCCCCCN(C)C` belongs “inactive”; to `c1ccc(OCC2CO2)cc1` (stereo not given), “inactive”.
Same read-out and setting: with `Clc1cccc2ccccc12` the entry was “inactive”; with `Oc1ccc(C(=C(Cl)Cl)c2ccc(O)cc2)cc1`, “inactive”; with `O=[N+]([O-])c1ccc(Cl)c(Cl)c1Cl`, “inactive”.
As for `CN(C)CCc1c[nH]c2ccccc12`, the Potency entry is “inactive”.
The same measure, in the same setting: to `CCCOC(=O)Cc1ccc(OCC(=O)N(CC)CC)c(OC)c1` belongs “inactive”.
Same read-out and setting: to `Nc1cc(Cl)ccc1O` belongs “inactive”.
On the same count and under the same terms, to `Clc1ccc2ccccc2c1` belongs “inactive”; to `CN1CCC(O)(c2ccc(F)cc2)C(C(=O)c2ccc(F)cc2)C1` (stereo not given), “inactive”.
For `CCCSP(=S)(OCC)Oc1ccc(SC)cc1` (stereo not given), the Potency entry was “inactive”.
Still for that read-out and setting: to `CC#C[C@]1(O)CC[C@H]2[C@@H]3C[C@H](C)C4=CC(=O)CC[C@]4(C)[C@H]3CC[C@@]21C` belongs “inactive”; to `CN(C)CCc1c[nH]c2cccc(O)c12`, “inactive”.
As for `CC(C(O)c1ccccc1)N(C)C/C=C/c1ccccc1` (stereo not given), the Potency entry was “inactive”.
On the same count and under the same terms, with `CNN` the entry was “inactive”; with `CCCC[N+]1(C)[C@@H]2CC(OC(=O)[C@H](CO)c3ccccc3)C[C@H]1[C@@H]1O[C@@H]12` (stereo not given in full), “inactive”; with `O=C(CCl)C(Cl)Cl`, “inactive”.
Still for that read-out and setting: with `CN/C(=N\[N+](=O)[O-])NCC1CCOC1` (stereo not given) the entry was “inactive”; with `c1ccc2c(c1)cc1ccc3cccc4ccc2c1c34`, “inactive”; with `O=C(O)c1cccc(Cl)c1`, “inactive”.
Regarding `NCC(CC(=O)O)c1ccc(Cl)cc1` (stereo not given), the activation is -1.08% [at 0.29 µM] (inactive).
Turning to `CC[C@H]1C[C@H]2[C@@H]3CCC4=CC(=O)CC[C@@H]4[C@H]3CC[C@]2(C)[C@H]1O`, the Potency result was “inactive”.
Still for that read-out and setting: with `N#CC(CCc1ccc(Cl)cc1)(Cn1cncn1)c1ccccc1` (stereo not given) the entry was “inactive”.
The same measure, in the same setting: to `CCC1(C2=NCCN2)Cc2ccccc2O1` (stereo not given) belongs “inactive”.
